Assays:
Assay in all cases: DAPPL (digital affinity profiling via proximity ligation, sequencing); 10 mM Tris-HCl pH 7.5, 50 mM NaCl, 1 mM DTT, 4% glycerol, room temperature, 30 min; GST-TFs on glutathione beads, 16-mer random dsDNA library, 0.1% formaldehyde crosslink after washing; high values mean tight binding
FEV = molecular target: T1, FEV (Homo sapiens, UniProt Q99581 1-238); settings: protein: recombinant; tags: N-terminal GST; dsDNA, one strand shown
T1 sequence: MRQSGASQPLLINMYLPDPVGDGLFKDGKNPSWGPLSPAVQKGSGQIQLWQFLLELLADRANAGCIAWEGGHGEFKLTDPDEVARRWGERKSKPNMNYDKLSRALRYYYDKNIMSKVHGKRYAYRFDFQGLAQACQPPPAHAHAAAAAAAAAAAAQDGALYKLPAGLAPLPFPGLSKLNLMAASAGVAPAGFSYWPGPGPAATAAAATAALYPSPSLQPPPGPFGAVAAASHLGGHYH
Outline: (§1)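 Human transcription factors fused to GST were expressed in yeast, captured on glutathione beads, given DNA barcodes and pooled with a GST-only negative control. Pools were incubated with 200 nmole of a 16-mer random double-stranded DNA library in Tris/NaCl/DTT/glycerol buffer at room temperature for 30 min. They were then washed, crosslinked with 0.1% formaldehyde, proximity-ligated (BsaI/T4 ligase, 1 h, 37 °C), PCR-amplified and sequenced on an Illumina NextSeq500. Binding signal is each 6-mer's read frequency for a factor divided by its frequency for the GST control.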

ETV5 = ETV5 (Homo sapiens, UniProt P41161 1-510); settings: protein: recombinant; tags: N-terminal GST; dsDNA, one strand shown
Outline: as §1

HSF1 = HSF1 (Homo sapiens, UniProt Q00613 1-529); settings: protein: recombinant; tags: N-terminal GST; chain copies: 3; dsDNA, one strand shown
Outline: as §1

SPIC = molecular target: T2, SPIC (Homo sapiens, UniProt Q8N5J4 1-248); settings: protein: recombinant; tags: N-terminal GST; dsDNA, one strand shown
T2 sequence: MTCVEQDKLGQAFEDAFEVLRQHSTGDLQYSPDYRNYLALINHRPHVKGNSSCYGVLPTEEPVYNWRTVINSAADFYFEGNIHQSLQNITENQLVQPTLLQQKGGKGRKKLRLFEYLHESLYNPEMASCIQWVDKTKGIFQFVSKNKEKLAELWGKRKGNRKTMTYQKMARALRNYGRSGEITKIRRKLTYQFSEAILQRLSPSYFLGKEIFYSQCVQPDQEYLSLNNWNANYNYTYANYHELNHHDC
Outline: as §1

ELF4 = ELF4 (Homo sapiens, UniProt Q99607 1-663); settings: protein: recombinant; tags: N-terminal GST; dsDNA, one strand shown
Outline: as §1

ELK4 = molecular target: T3, ELK4 (Homo sapiens, UniProt P28324-2 1-405); settings: protein: recombinant; tags: N-terminal GST; dsDNA, one strand shown
T3 sequence: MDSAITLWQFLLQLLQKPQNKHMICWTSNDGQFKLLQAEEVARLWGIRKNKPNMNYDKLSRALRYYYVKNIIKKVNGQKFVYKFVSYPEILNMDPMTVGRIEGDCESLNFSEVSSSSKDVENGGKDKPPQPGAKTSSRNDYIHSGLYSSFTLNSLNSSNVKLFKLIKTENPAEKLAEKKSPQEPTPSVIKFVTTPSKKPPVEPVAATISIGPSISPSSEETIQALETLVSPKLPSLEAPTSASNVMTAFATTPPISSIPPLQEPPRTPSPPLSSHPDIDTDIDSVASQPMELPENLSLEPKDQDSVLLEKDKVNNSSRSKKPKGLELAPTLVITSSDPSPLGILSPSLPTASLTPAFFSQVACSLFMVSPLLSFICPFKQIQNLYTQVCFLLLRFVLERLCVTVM
Outline: as §1

ETV2 = molecular target: T4, ETV2 (Homo sapiens, UniProt O00321 1-342); settings: protein: recombinant; tags: N-terminal GST; dsDNA, one strand shown
T4 sequence: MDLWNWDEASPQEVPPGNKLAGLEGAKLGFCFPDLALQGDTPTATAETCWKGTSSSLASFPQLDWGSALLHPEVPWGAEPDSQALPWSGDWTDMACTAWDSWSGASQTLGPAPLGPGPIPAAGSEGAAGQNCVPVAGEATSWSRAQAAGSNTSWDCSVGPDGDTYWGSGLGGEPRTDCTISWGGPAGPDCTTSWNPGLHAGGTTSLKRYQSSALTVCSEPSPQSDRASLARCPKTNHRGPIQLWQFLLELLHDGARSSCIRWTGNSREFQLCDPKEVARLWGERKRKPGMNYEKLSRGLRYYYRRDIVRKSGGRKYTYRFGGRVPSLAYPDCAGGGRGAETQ
Outline: as §1

ELF3 = molecular target: T5, ELF3 (Homo sapiens, UniProt P78545 1-371); settings: protein: recombinant; tags: N-terminal GST; dsDNA, one strand shown
T5 sequence: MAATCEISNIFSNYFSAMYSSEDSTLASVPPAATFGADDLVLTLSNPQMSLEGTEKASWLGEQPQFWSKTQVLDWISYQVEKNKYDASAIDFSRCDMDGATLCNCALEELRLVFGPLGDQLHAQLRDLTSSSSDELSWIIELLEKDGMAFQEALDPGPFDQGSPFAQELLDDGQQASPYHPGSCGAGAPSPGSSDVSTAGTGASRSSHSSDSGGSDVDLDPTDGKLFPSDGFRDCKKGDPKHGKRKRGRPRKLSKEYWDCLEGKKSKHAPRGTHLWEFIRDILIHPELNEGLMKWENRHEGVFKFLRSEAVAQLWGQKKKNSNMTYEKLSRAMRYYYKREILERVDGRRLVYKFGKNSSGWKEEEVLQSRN
Outline: as §1

CRX = CRX (Homo sapiens, UniProt O43186 1-299); settings: protein: recombinant; tags: N-terminal GST; dsDNA, one strand shown
Outline: as §1

ETV1 = ETV1 (Homo sapiens, UniProt P50549 1-477); settings: protein: recombinant; tags: N-terminal GST; dsDNA, one strand shown
Outline: as §1

ERF = molecular target: T6, ERF (Homo sapiens, UniProt P50548 1-548); settings: protein: recombinant; tags: N-terminal GST; dsDNA, one strand shown
T6 sequence: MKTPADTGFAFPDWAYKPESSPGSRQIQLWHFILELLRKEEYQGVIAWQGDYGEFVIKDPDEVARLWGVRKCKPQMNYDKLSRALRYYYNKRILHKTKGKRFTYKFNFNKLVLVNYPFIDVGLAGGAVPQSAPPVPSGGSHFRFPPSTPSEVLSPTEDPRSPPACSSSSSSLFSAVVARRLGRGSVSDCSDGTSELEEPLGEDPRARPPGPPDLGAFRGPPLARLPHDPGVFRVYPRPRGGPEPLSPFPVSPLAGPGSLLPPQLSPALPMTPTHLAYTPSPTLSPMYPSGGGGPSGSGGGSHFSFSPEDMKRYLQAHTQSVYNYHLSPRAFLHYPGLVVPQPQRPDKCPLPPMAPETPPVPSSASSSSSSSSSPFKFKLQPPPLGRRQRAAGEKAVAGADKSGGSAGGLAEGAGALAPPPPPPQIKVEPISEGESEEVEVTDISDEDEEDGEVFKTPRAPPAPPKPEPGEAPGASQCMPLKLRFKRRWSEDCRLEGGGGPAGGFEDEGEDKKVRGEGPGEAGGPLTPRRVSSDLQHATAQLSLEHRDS
Outline: as §1

ETV3L = molecular target: T7, ETV3L (Homo sapiens, UniProt Q6ZN32 1-361); settings: protein: recombinant; tags: N-terminal GST; dsDNA, one strand shown
T7 sequence: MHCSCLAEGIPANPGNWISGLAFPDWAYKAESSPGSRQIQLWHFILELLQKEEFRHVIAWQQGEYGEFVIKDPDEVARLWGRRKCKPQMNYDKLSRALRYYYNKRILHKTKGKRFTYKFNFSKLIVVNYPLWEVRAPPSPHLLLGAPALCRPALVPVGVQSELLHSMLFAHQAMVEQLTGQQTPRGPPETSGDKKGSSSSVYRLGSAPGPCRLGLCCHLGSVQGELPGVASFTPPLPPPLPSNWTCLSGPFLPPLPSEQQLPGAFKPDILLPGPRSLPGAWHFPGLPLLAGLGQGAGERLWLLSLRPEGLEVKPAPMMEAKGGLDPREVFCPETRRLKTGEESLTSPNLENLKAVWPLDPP
Outline: as §1

ETS2 = molecular target: T8, ETS2 (Homo sapiens, UniProt P15036 1-469); settings: protein: recombinant; tags: N-terminal GST; dsDNA, one strand shown
T8 sequence: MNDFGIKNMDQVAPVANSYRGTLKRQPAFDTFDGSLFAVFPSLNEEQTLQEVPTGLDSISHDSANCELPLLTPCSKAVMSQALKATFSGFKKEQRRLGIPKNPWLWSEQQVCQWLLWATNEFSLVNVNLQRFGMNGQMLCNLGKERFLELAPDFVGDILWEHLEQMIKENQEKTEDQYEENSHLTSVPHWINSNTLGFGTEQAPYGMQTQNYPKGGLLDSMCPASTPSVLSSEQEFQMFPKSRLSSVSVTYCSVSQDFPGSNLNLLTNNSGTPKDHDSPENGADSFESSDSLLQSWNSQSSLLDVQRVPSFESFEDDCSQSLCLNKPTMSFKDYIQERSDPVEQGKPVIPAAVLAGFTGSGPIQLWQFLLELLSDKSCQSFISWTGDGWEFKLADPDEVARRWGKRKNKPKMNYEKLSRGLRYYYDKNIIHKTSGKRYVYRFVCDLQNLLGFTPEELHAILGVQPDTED
Outline: as §1

SPDEF = molecular target: T9, SPDEF (Homo sapiens, UniProt O95238 1-335); settings: protein: recombinant; tags: N-terminal GST; dsDNA, one strand shown
T9 sequence: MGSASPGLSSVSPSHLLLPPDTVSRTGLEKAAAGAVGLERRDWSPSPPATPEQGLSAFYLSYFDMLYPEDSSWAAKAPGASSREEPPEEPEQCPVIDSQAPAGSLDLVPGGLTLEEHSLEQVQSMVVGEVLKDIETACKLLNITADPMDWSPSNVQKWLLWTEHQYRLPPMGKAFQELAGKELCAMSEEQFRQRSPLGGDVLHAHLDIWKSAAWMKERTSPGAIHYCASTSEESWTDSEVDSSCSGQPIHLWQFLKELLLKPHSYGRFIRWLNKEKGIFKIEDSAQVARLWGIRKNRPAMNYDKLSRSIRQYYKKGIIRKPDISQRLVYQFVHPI
Outline: as §1

ETV7 = molecular target: T10, ETV7 (Homo sapiens, UniProt Q9Y603 1-341); settings: protein: recombinant; tags: N-terminal GST; dsDNA, one strand shown
T10 sequence: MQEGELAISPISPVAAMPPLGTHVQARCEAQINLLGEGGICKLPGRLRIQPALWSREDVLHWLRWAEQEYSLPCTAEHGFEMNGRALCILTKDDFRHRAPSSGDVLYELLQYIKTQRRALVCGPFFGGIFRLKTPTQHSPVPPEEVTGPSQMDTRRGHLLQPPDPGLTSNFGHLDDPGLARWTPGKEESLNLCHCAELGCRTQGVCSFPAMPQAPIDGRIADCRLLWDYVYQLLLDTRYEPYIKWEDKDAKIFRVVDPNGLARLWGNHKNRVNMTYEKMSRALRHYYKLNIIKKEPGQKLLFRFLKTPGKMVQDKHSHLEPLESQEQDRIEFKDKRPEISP
Outline: as §1

ELF5 = molecular target: T11, ELF5 (Homo sapiens, UniProt Q9UKW6-2 1-255); settings: protein: recombinant; tags: N-terminal GST; dsDNA, one strand shown
T11 sequence: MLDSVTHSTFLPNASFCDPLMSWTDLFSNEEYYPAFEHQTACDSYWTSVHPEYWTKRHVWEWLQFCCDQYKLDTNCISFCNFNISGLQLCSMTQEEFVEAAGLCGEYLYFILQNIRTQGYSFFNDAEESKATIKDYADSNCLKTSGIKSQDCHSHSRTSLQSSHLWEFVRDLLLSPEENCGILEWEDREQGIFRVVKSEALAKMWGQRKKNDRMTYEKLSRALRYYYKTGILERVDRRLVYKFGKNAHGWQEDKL
Outline: as §1

ETV3 = molecular target: T12, ETV3 (Homo sapiens, UniProt P41162-2 1-143); settings: protein: recombinant; tags: N-terminal GST; dsDNA, one strand shown
T12 sequence: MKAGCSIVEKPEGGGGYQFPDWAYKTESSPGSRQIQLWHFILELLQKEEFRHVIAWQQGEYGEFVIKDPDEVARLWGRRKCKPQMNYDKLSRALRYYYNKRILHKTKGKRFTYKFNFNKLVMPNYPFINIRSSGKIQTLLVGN
Outline: as §1

ETV6 = ETV6 (Homo sapiens, UniProt P41212 1-452); settings: protein: recombinant; tags: N-terminal GST; dsDNA, one strand shown
Outline: as §1

Sequence of CRX (O43186 whole entry): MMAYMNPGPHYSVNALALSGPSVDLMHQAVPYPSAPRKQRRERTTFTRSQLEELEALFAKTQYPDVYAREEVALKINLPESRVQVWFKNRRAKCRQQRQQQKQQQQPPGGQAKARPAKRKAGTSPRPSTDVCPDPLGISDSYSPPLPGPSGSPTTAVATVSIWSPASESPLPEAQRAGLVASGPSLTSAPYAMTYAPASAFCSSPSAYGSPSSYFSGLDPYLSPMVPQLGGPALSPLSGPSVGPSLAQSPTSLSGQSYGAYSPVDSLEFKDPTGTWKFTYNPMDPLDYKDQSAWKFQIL
Sequence of ETV1 (P50549 whole entry): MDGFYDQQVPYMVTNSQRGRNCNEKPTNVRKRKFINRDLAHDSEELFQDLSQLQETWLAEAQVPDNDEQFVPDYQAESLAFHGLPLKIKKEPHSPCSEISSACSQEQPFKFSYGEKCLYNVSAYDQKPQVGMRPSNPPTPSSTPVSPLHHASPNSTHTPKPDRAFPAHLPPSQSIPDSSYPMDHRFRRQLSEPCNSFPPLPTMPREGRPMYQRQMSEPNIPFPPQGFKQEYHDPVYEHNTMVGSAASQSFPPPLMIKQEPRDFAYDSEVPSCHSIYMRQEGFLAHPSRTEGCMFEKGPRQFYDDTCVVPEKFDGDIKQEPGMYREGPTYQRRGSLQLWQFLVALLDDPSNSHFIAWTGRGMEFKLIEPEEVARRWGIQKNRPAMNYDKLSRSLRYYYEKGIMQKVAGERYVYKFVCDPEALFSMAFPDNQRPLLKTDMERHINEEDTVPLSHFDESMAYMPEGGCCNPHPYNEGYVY
Sequence of ELF4 (Q99607 whole entry): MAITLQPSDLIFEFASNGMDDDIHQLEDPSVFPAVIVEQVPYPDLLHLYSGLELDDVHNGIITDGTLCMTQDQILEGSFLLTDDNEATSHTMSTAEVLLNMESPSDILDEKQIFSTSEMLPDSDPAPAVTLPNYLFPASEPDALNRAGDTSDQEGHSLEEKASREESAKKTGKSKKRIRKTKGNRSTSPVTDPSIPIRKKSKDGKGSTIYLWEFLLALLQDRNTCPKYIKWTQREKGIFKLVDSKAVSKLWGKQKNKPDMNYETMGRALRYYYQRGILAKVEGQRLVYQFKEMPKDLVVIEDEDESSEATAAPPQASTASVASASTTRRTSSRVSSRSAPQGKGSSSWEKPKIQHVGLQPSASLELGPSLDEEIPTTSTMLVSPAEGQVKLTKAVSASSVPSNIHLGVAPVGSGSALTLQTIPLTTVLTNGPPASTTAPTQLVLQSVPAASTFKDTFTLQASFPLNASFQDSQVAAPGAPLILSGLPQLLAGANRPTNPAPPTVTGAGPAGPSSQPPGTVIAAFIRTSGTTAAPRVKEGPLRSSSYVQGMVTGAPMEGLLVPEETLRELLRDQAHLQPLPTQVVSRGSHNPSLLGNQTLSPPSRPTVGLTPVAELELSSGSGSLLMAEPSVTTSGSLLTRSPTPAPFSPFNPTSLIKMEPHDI
Sequence of ETV5 (P41161 whole entry): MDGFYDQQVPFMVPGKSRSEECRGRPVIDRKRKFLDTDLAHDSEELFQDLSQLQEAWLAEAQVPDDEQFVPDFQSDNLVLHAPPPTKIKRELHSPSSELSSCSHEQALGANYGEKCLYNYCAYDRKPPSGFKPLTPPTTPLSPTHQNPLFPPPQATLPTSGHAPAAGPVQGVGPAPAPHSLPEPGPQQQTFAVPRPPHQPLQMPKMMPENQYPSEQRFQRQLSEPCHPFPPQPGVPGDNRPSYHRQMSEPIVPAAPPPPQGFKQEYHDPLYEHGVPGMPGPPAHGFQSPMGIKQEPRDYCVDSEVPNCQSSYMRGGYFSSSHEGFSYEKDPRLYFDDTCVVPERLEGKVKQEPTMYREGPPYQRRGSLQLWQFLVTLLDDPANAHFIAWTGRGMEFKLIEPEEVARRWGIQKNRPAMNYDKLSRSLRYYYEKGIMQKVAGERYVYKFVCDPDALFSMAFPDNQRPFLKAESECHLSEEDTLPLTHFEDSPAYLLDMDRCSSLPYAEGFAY
Sequence of HSF1 (Q00613 whole entry): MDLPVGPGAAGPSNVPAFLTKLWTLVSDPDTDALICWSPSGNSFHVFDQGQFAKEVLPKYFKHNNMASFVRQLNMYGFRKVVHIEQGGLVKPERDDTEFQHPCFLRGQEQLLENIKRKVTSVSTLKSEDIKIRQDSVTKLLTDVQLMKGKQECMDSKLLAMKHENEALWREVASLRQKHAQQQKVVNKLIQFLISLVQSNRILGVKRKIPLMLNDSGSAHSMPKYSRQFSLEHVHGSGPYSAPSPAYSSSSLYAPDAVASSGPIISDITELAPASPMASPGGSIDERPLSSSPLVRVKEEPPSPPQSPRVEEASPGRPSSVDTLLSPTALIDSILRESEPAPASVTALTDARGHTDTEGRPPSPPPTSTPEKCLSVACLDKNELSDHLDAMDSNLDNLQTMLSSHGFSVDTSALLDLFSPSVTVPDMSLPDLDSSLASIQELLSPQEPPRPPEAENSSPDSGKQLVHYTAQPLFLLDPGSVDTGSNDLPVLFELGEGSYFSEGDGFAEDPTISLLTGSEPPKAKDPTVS
Sequence of ETV6 (P41212 whole entry): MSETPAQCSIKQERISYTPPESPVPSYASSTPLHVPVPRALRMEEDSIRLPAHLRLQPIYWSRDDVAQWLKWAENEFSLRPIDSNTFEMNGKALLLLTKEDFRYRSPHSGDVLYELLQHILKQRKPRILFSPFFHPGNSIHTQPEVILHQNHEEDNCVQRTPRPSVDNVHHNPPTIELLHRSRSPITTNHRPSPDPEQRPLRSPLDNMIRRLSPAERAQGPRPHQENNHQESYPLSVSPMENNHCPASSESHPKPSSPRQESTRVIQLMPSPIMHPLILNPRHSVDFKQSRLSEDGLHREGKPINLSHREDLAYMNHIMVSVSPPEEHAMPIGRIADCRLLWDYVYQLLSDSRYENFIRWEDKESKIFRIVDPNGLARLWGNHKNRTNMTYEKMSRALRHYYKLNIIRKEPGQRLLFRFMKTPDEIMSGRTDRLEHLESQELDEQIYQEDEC

Sequence	binding signal (FEV)	binding signal (ETV5)	binding signal (HSF1)	binding signal (SPIC)	binding signal (ELF4)	binding signal (ELK4)	binding signal (ETV2)	binding signal (ELF3)	binding signal (CRX)	binding signal (ETV1)	binding signal (ERF)	binding signal (ETV3L)	binding signal (ETS2)	binding signal (SPDEF)	binding signal (ETV7)	binding signal (ELF5)	binding signal (ETV3)	binding signal (ETV6)
TTGTCT	1.24 fold enrichment (6-mer frequency, TF over GST control)	1.29 fold enrichment (6-mer frequency, TF over GST control)	1.14 fold enrichment (6-mer frequency, TF over GST control)	1.3 fold enrichment (6-mer frequency, TF over GST control)	1.18 fold enrichment (6-mer frequency, TF over GST control)	1.22 fold enrichment (6-mer frequency, TF over GST control)	1.27 fold enrichment (6-mer frequency, TF over GST control)	1.34 fold enrichment (6-mer frequency, TF over GST control)	1.15 fold enrichment (6-mer frequency, TF over GST control)	1.2 fold enrichment (6-mer frequency, TF over GST control)	1.16 fold enrichment (6-mer frequency, TF over GST control)	1.18 fold enrichment (6-mer frequency, TF over GST control)	1.22 fold enrichment (6-mer frequency, TF over GST control)	1.22 fold enrichment (6-mer frequency, TF over GST control)	1.33 fold enrichment (6-mer frequency, TF over GST control)	1.26 fold enrichment (6-mer frequency, TF over GST control)	1.23 fold enrichment (6-mer frequency, TF over GST control)	1.13 fold enrichment (6-mer frequency, TF over GST control)
CTGACT	1.32 fold enrichment (6-mer frequency, TF over GST control)	1.23 fold enrichment (6-mer frequency, TF over GST control)	1.05 fold enrichment (6-mer frequency, TF over GST control)	1.24 fold enrichment (6-mer frequency, TF over GST control)	1.37 fold enrichment (6-mer frequency, TF over GST control)	1.22 fold enrichment (6-mer frequency, TF over GST control)	1.48 fold enrichment (6-mer frequency, TF over GST control)	1.52 fold enrichment (6-mer frequency, TF over GST control)	1.07 fold enrichment (6-mer frequency, TF over GST control)	1.4 fold enrichment (6-mer frequency, TF over GST control)	1.33 fold enrichment (6-mer frequency, TF over GST control)	1.22 fold enrichment (6-mer frequency, TF over GST control)	1.42 fold enrichment (6-mer frequency, TF over GST control)	1.22 fold enrichment (6-mer frequency, TF over GST control)	1.33 fold enrichment (6-mer frequency, TF over GST control)	1.32 fold enrichment (6-mer frequency, TF over GST control)	1.28 fold enrichment (6-mer frequency, TF over GST control)	1.24 fold enrichment (6-mer frequency, TF over GST control)
